Assay outcomes as filed in PubChem BioAssay.
This is one part of a sample in which hits are shown more often than they occur.
HT1080 IDH1KD tx = qHTS for induction of synthetic lethality in tumor cells producing 2HG: qHTS for the HT-1080-IDH1KD cell line. HT-1080 IDH1 knockdown viability, ATP luminescence, 48 h. Potency, µM (series often up to 46.1 µM), inactives show at the highest dose activity, negative = toxicity, usual class: cytotoxic. hit rate 2% among 360,000. AID 686971, 2013;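 further: potency means the concentration at half of the fitted maximal effect; 0% = DMSO wells and -100% = cell-free medium wells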
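% activity derives from luminescence (CellTiter-Glo), normalised to DMSO and no-cell wells. HT-1080-IDH1KD cells, 750/well, had 48 h compound exposure at 37 °C.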
ALOX12 inh = Primary qHTS assay for inhibitors of human arachidonate 12S-lipoxygenase (ALOX12): Round 2 | Polyunsaturated fatty acid lipoxygenase ALOX12 (Homo sapiens), P18054 | purified 12hLO, xylenol orange hydroperoxide absorbance | Potency, µM (doses to about 108 µM), inactives show top-dose activity change, negative = inhibition, hits mostly inhibitors | hit rate 1.1% among 580,000 | AID 1671190, 2021; further: potency means the concentration at half of the fitted maximal effect
Target sequence (P18054 whole entry, looked up): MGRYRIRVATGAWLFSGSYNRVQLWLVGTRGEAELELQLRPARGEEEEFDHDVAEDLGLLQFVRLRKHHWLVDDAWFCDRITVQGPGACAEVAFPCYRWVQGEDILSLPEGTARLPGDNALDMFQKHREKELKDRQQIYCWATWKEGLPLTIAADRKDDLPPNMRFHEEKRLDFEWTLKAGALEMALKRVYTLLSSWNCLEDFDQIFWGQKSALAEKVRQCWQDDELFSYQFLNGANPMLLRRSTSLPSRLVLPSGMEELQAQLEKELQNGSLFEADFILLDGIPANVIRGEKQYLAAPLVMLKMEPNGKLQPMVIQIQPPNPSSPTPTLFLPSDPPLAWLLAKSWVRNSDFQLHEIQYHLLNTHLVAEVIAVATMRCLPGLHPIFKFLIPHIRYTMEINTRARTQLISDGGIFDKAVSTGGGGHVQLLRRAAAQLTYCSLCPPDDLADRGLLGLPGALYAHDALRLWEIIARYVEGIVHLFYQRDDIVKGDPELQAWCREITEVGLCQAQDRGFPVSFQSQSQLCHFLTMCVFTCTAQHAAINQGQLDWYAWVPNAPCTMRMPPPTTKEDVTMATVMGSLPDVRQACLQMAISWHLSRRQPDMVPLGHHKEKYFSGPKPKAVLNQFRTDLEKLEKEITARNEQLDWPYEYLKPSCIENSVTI
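Purified human 12hLO (150 nM final) in 25 mM Hepes, 0.01% Triton X-100, pH 7.0 was preincubated 15 min at room temperature with compound. Then 40 uM arachidonic acid was added, 30 min. Hydroperoxide was read by Fe-XO absorbance ratio 573/405 nm.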
DT40 TDP1 CPT = qHTS for Inhibitors of human tyrosyl-DNA phosphodiesterase 1 (TDP1): qHTS in cells in presence of CPT | chicken DT40 Tdp1-/-;hTDP1 cells + 20 nM CPT, ATP luminescence, 48 h | Potency, µM (highest dose often 46.2 µM), without a hit: at the highest dose activity change, negative = growth inhibition, actives largely listed as inhibitors | hit rate 12% among 420,000; further: potency means the concentration at half of the fitted maximal effect; nearly all actives have a fitted effect of over 55% in size
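Chicken DT40 Tdp1-/- cells complemented with human TDP1, 400 cells/well, exposed to compounds plus 20 nM camptothecin for at least 48 h at 37 C; viability read as ATP content by CellTiter-Glo luminescence.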
IL1B secr inh = qHTS for Inhibitors of Inflammasome Signaling: IL-1-beta AlphaLISA Primary Screen; THP-1 LPS/ATP IL-1B secretion, AlphaLISA, 16 h; hits give low values; activity change, % at 57.5 µM; hit rate 4.7% among 360,000; AID 743279, 2014; in the data active means activity change below about -50%; inconclusive means mostly about -30% to -49%
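Secreted IL-1B measured by AlphaLISA bead assay after 16 h compound exposure of THP-1 cells; compounds (final up to 57.5 uM) added 1 h before LPS (250 ng/mL) and ATP (1.25 mM) stimulation; lower signal means less secretion.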
DT40 TDP1 no CPT = qHTS for Inhibitors of human tyrosyl-DNA phosphodiesterase 1 (TDP1): qHTS in cells in absence of CPT; Potency, µM (titrated, usually from 46.2 µM), inactives show top-dose activity change, negative = growth inhibition, usual class: inhibitors; hit rate 15% among 420,000; DT40 Tdp1-/- hTDP1 cells, no CPT, ATP luminescence, 48 h; further: potency means the concentration at half of the fitted maximal effect; nearly all actives have a fitted effect of over 55% in size
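Luminescent ATP content (CellTiter-Glo) served as the growth readout. Knockout chicken DT40 cells expressing human TDP1 were exposed to compounds without camptothecin for a minimum 48 hr at 37 °C.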
HT1080NT lethal = qHTS for induction of synthetic lethality in tumor cells producing 2HG: qHTS for the HT-1080-NT fibrosarcoma cell line | HT-1080-NT fibrosarcoma viability, CellTiter-Glo ATP luminescence, 48 h | Potency, µM (top dose mostly 46.1 µM), for the others: at the top dose activity, negative = less viability, most hits filed as cytotoxic | hit rate 1.6% among 360,000 | AID 686970, 2013;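 further: NT is the 2HG producing partner of a matched IDH1 knockdown line; potency means the concentration at half of the fitted maximal effect; 0% = DMSO-treated cells and -100% = media-only wells without cells; nearly all actives have a fitted effect of over 55% in size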
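HT-1080-NT; 750 cells/well; 5% FBS RPMI; 48 h compound, 37 degrees C; CellTiter-Glo luminescence; curve fitting and curve-class assignment.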
* = called active by the depositor; ? = inconclusive; nt = no result shown; [ ] = remark or other dose. Unless noted, the call rests on the fitted dose curve; in most records, active means well fitted curve in the direction sought with a large enough effect; inconclusive means small, poorly fitted or top-dose-only effect, or another doubt; inactive means no such curve, though single readings can be large; an effect the other way counts as inactive or inconclusive. Unless noted, on the % scale 0 is the no-effect control and ±100 the full control effect.

SMILES	HT1080 IDH1KD tx	ALOX12 inh	DT40 TDP1 CPT	IL1B secr inh	DT40 TDP1 no CPT	HT1080NT lethal
CCCCCCCCN1C(=O)[C@H](CC(=O)NCc2ccc(OC)c(OC)c2)C[C@@]2(C(=O)OC)CC(C)(C)CC=C12	?	?	18µM*	-78*	18µM*	?
CCCN1C2=C(C(=O)CC(C)(C)C2)C(c2cccc(O)c2)C2=C1CC(C)(C)CC2=O	nt	-22%	nt	nt	nt	nt
O=C(c1cnccn1)N1CCC(Oc2cccnc2)C1 (configuration not stated)	nt	14%	nt	nt	nt	nt
Cc1ccc(S[C@@H](CCN2CC[C@H](O)CCC2=O)c2ccccc2)cc1	4%	35µM*	11%	5	-11%	6%
CCCCCn1c(Sc2nc3ccccc3s2)nc2c1c(=O)[nH]c(=O)n2C	-5%	0%[57.4 µM]	16µM*	-8	?	-24%
CN(C(=O)CSc1ncnc2ccccc12)C1CCCCC1	13%	26%	-5%	-89*	-15%	12%
CC1CC[C@@]23CCC4(C)[C@@]5(C)CCC6C(C)(C)C(=O)CC[C@@]6(C)C5C=C[C@@]4(OC2=O)C3C1C (some centres not stated)	nt	nt	-1%	nt	-8%	nt
O=C(COc1ccccc1Cl)Nc1ccc(-c2nc3ccccc3s2)cc1	nt	-6%	5.8µM*	nt	6.5µM*	nt
COc1cc(C(=O)N/N=C/c2ccccn2)cc(OC)c1OC	?	6%	3.3µM*	82	4.6µM*	?
COc1cc(OC)c(C2CC(=O)Oc3c2c(=O)[nH]c2ccccc32)cc1OC (configuration not stated)	nt	-3%	nt	nt	nt	nt
O=C(/C=C/c1ccccc1Cl)Nc1ccccc1	-20%	19%	-28%	-65*	-19%	-7%
COc1ccc(-c2nc(CCl)cs2)cc1OC	0%	-125%	4.6µM*	1	12µM*	2%
N#Cc1c(NC(=O)c2cc(-n3cnnc3)ccc2Cl)sc2c1CCCC2	?	31%	21µM*	-14	13µM*	?
O=C(Nc1ccc(C(F)(F)F)cc1)N1CCN(c2ccnc3cc(Cl)ccc23)CC1	29µM*	98%	23µM*	-65*	16µM*	?
COc1ccc2c(c1)OC[C@H]1[C@H]2N2C(=O)c3cc(OC)c(OC)cc3NC(=O)[C@@]2(C)[C@H]1c1ccccc1	?	-14%	29µM*	0	16µM*	?
CCOc1cc(CN2CCCC2c2ccc(F)cc2)ccc1OCC(N)=O (configuration not stated)	nt	1%	nt	nt	nt	nt
CCc1ccc(OCC(=O)NC(NC(=S)Nc2ccc(C)cc2C)C(Cl)(Cl)Cl)cc1 (configuration not stated)	?	?	?	-16	23µM*	?
CC(=O)c1ccc(Nc2nc(C(N)Cc3ccc(C(F)(F)F)cc3)cs2)cc1 (configuration not stated)	?	-16%	15µM*	?	16µM*	?
CCOc1ncccc1CNC(=O)[C@H]1CNC[C@@H](C(=O)N2CCOCC2)C1	nt	48%	nt	nt	nt	nt
CCOC(=O)c1[nH]c2c(c1Cc1ccccc1)C(=O)CC(c1ccc(Cl)cc1)C2 (configuration not stated)	nt	-22%	16µM*	nt	23µM*	nt
CN(C)CCN1CCN(c2cc(C3CC(N)C3)nc(N)n2)CC1 (configuration not stated)	nt	3%	nt	nt	nt	nt
Cc1ccc(C(C)C)c(OCC(=O)NC(=S)Nc2ccccc2N2CCOCC2)c1	?	-11%	23µM*	0	16µM*	?
O=C(COC(=O)c1ccc(O)cc1)Nc1ccc(S(=O)(=O)N2CCOCC2)cc1	1%	-24%	-7%	14	-11%	-1%
O=C(CC1CCN(S(=O)(=O)c2ccc(F)cc2F)C1)NCc1ccccc1 (configuration not stated)	nt	13%	nt	nt	nt	nt
CC(C)(C)c1ccc(C2CC2C(=O)N/N=C/c2ccsc2)cc1 (configuration not stated)	nt	38%	nt	nt	nt	nt
SMILES	HT1080 IDH1KD tx	ALOX12 inh	DT40 TDP1 CPT	IL1B secr inh	DT40 TDP1 no CPT	HT1080NT lethal
COc1ccc(CCn2c(=O)c3cccnc3n(Cc3ccc([N+](=O)[O-])cc3)c2=O)cc1OC	17%	-9%	?	8	16µM*	7%
CCOC(=O)c1csc(NC(=O)CCS(=O)(=O)c2ccc(Cl)cc2)n1	-6%	3%	?	-12	18µM*	-1%
N#Cc1ccc(-c2csc(NC(=O)C3CC3)n2)cc1	8%	?	0.73µM*	-8	0.37µM*	13%
CCc1cccc(NC(=O)C2CCCN2S(=O)(=O)c2ccc3c(c2)n(C)c(=O)c(=O)n3C)c1 (configuration not stated)	2%	3%	4%	6	-1%	-3%
O=c1[nH]c(=S)[nH]cc1Oc1ccc(Br)cc1Br	-1%	11µM*	-14%	17	-4%	3%
CCOC(=O)C1=C(C)N=c2s/c(=C\c3ccc(OCC(=O)O)c(OC)c3)c(=O)n2C1c1ccc(OC)cc1 (configuration not stated)	2%	0%	-18%	-14	7%	8%
CCC(=O)NC(=S)Nc1ccc(NC(=O)c2ccc(Br)o2)cc1	5%	-8%	-10%	-54*	?	-8%
NC(=O)Nc1cc(Cl)ccc1Cl	8%	?	2%	14	0%	13%
COc1ccc(C(=O)C=Cc2cccs2)c(O)c1	-18%	0%	?	-54*	?	-19%
CCN(CC)C(=O)NC(c1ccc(C)c(F)c1)C(Cl)(Cl)Cl (configuration not stated)	-5%	?	16µM*	-4	16µM*	-1%
Cc1nc(NCCN2CCC(O)CC2)cc(C2CC(O)C2)n1 (configuration not stated)	nt	58%	nt	nt	nt	nt
Cc1[nH]nc2c1C(c1cccc(C(F)(F)F)c1)NC2=O (configuration not stated)	nt	-8%	nt	nt	nt	nt
Oc1[nH]c2ccccc2c1N=NC(=S)N1CCOCC1	?	nt	1.6µM*	130	1.5µM*	?
Cc1cccc(OCc2nc(C#N)c(NC(C)c3ccccc3)o2)c1 (configuration not stated)	nt	-16%	nt	nt	nt	nt
CC(=C\c1ccccc1)/C=C1/SC(=S)N(C(C(=O)O)C(C)C)C1=O (configuration not stated)	-1%	45µM*	-17%	-4	?	-7%
